Assay results from the supplement of paper PMC10600219.
Several values for one entry are separate records, joined by “and”; a condition that tells them apart may be missing. Equal entries are not always repeated. Structures can show the parent of a compound that is named as a salt. Whole data set: some 2,800 compounds, median “cell viability relative to vehicle” near 1.1, cut for the lowest 2% near 0.19. This is one part of a sample in which the lowest values are shown more often than they occur.

system: NCI-H2228 parental; experiment: cell viability relative to vehicle (fraction of vehicle); NCI-H2228 is an ALK-positive lung cancer line and DTP means drug-tolerant persister; higher = less growth inhibition; conditions: 100 nM; treatment time 6 days
Procedure, shortened: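 The 3114-agent TargetMol anti-cancer compound library was tested at 100 nM for 6 days on parental NCI-H2228 cells and on persister cells derived with 1000 nM of a targeted drug for 13 days. ATP readout by the CellTiter-Glo 3D Cell Viability Assay gave cell viability relative to DMSO vehicle-treated cells.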

Row | Compound | cell viability
1 | Cn1cc(C[C@@H](N)C(=O)O)c2ccccc21 [Indoximod] | 1.11
2 | Cn1cc(CNCC2CCN(c3ncc(C(=O)NO)cn3)CC2)c2ccccc21 [Quisinostat] | 0.159
3 | CN1CCc2c(c3ccccc3n2Cc2ccc(C(=O)NO)cc2)C1 [Tubastatin A HCl] | 1.02
4 | CCCN1CCN(c2ccc(C(=O)NC3(C(=O)NCC#N)CCCCC3)cc2)CC1 [Balicatib] | 1.07
5 | CC(C)=CCC[C@](C)(O)[C@H]1CC[C@]2(C)[C@@H]1[C@H](O)C[C@@H]1[C@@]3(C)CC[C@H](O)C(C)(C)[C@@H]3[C@@H](O[C@@H]3O[C@H](CO)[C@@H](O)[C@H](O)[C@H]3O[C@@H]3O[C@@H](C)[C@H](O)[C@@H](O)[C@H]3O)C[C@]12C [Ginsenoside Rg2] | 1.15
6 | CCCCCCCCOC(=O)c1cc(O)c(O)c(O)c1 [Octyl gallate] | 1.03
7 | CC[C@@](C)(Nc1ccnc(-c2c[nH]c3ncccc23)n1)C(=O)NCC(F)(F)F [Decernotinib] | 1.12
8 | O=C(Nc1cccc(Cl)c1)Nc1ncc(CCNc2ncnc3ccsc23)s1 [SNS-314 Mesylate] | 0.126
9 | COc1cc2ncnc(Nc3cccc(Cl)c3)c2cc1OC | 0.877
10 | COc1cc(/C=C/C(=O)OC[C@H]2O[C@H](O[C@]3(CO)O[C@H](CO)[C@@H](O)[C@@H]3OC(=O)/C=C/c3cc(OC)c(O)c(OC)c3)[C@H](O)[C@@H](O)[C@@H]2O)cc(OC)c1O [3,6'-Disinapoyl sucrose] | 0.963
11 | Fc1ccc(-n2cc(CCCCN3CCC4(CC3)OCc3ccccc34)c3ccccc32)cc1 [Siramesine hydrochloride] | 1.13
12 | COc1cccc(-c2cc(F)ccc2[C@H]2Cc3nc(N)nc(C)c3C(=O)N2)n1 | 0.171
13 | COc1ccc(-c2cc3c(C)nc(N)nc3n([C@H]3CC[C@H](OCCO)CC3)c2=O)cn1 | 0.485
14 | Oc1ccc(-c2cc(=S)ss2)cc1 [Desmethylanethol trithione] | 1.03
15 | Cc1cc(C#N)c(N)s1 [2-Amino-5-methyl-3-thiophenecarbonitrile] | 0.811
16 | COCCNc1cc(NC(=O)N2CCCc3cc(CN4CCN(C)CC4=O)c(C=O)nc32)ncc1C#N [Roblitinib] | 1.13
17 | COc1ccc2[nH]c(C(=O)c3ccccc3)cc2c1 | 0.197
18 | O=C(CCCCCCNC(=O)c1cnc(N(c2ccccc2)c2ccccc2Cl)nc1)NO [Citarinostat] | 1.03
19 | CC(C)c1cc(-c2n[nH]c(=O)n2-c2ccc3c(ccn3C)c2)c(O)cc1O [Ganetespib] | 0.118
20 | CC[C@@]1(O)C(=O)OCc2c1cc1n(c2=O)Cc2cc3cc(O)ccc3nc2-1 [10-Hydroxycamptothecin] | 0.0838
21 | CCc1c2c(nc3ccc(O)cc13)-c1cc3c(c(=O)n1C2)COC(=O)[C@]3(O)CC | 0.0693

Row | Compound | cell viability
22 | CC[C@@]1(O)C(=O)OCc2c1cc1n(c2=O)Cc2cc3cc(O)ccc3nc2-1 [Hydroxy Camptothecine] | 0.0691
23 | CCc1c2c(nc3ccc(OC(=O)N4CCC(N5CCCCC5)CC4)cc13)-c1cc3c(c(=O)n1C2)COC(=O)[C@]3(O)CC [Irinotecan] | 0.939
24 | CC[C@@]1(O)C(=O)OCc2c1cc1n(c2=O)Cc2cc3c(CN(C)C)c(O)ccc3nc2-1 [Topotecan hydrochloride] | 0.0837
25 | CCc1c2c(nc3ccc(OC(=O)N4CCC(N5CCCCC5)CC4)cc13)-c1cc3c(c(=O)n1C2)COC(=O)[C@]3(O)CC [Irinotecan hydrochloride trihydrate] | 1.11
26 | CC(C)C(C(=O)O)N1C(=O)C(=Cc2ccc(Br)cc2)SC1=S (stereo unspecified) | 1.04
27 | COc1ccc(-c2oc3cc(O)cc(O)c3c(=O)c2O)cc1 [kaempferide] | 1.13
28 | OC[C@H]1O[C@@H](Oc2cc(O)cc(/C=C/c3ccc(O[C@@H]4O[C@H](CO)[C@@H](O)[C@H](O)[C@H]4O)cc3O)c2)[C@H](O)[C@@H](O)[C@@H]1O [Mulberroside A] | 1.07
29 | N[C@@H](CO)C(=O)O [serine] | 1.06
30 | COc1ccc(C(=C2C(=O)Nc3ccccc32)c2ccc(OC)cc2)cc1 | 1.05
31 | C/C(=N\NC(=S)N1CCC1)c1ccccn1 | 0.136
32 | CN(C)C(=S)NN=C(c1ccccn1)c1ccccn1 | 0.212
33 | S=C(N/N=C1/CCCc2cccnc21)N1CCN(c2ccccn2)CC1 | 1.09
34 | COc1cc(OC)cc(C(=O)Nc2ccc(Cl)c(-c3nc4ccc(N(C)C)cc4[nH]3)c2)c1 [HhAntag] | 1.03
35 | NC(=O)c1ccc(OCCCN2CC3CCCC3C2)cc1 (stereo unspecified) | 1.17
36 | COc1c(Nc2ncc(Cl)c(N[C@H]3[C@@H](C(N)=O)[C@@H]4C=C[C@H]3C4)n2)ccc2c1CC[C@@H](N1CCOCC1)CC2 | 0.799
37 | Cc1[nH]c2ccccc2c1CCNC(=O)c1cccs1 | 1.06
38 | Cc1[nH]c2ccccc2c1CCNCc1ccc(/C=C/C(=O)NO)cc1 [Panobinostat] | 0.094
39 | CN(C)Cc1ccc(S(=O)(=O)n2ccc(/C=C/C(=O)NO)c2)cc1 [Resminostat hydrochloride] | 1.02
40 | CC(C)c1cc2c(c(O)c1O)[C@@]13CCCC(C)(C)[C@@H]1C[C@@H]2OC3=O [Carnosol] | 1.04
41 | O=C1C=C2C=C[C@@H](O)[C@H](O)[C@H]2O1 [griffonilide] | 1.11
42 | N=C(NCCCCCCNC(=N)NC(=N)Nc1ccc(Cl)cc1)NC(=N)Nc1ccc(Cl)cc1 [Chlorhexidine hydrochloride] | 0.965

Row | Compound | cell viability
43 | N=C(NCCCCCCNC(=N)NC(=N)Nc1ccc(Cl)cc1)NC(=N)Nc1ccc(Cl)cc1 [Chlorhexidine] | 1.08
44 | N#CN=C(NCCCCCCOc1ccc(Cl)cc1)Nc1ccncc1 | 0.0557
45 | CN1CCN(C(=O)C2C(C(=O)O)[C@H]3CC[C@@H]2O3)CC1 (stereo partly specified) | 0.955
46 | O=C1CSc2ccccc2N1Cc1cccc(C(F)(F)F)c1 | 1.04
47 | OC[C@@H](O)[C@@H](O)[C@@H](O)[C@@H](O)CO [Allitol] | 1.13
48 | Cn1cc(-c2nc(N[C@@H]3CCCC[C@@H]3N)c(F)c3c2C(=O)NC3)cn1 [TAK-659 hydrochloride] | 1.01
49 | Nc1nc(Cl)nc2c1ncn2[C@H]1C[C@H](O)[C@@H](CO)O1 [Cladribine] | 0.201
50 | Nc1nc(F)nc2c1ncn2[C@@H]1O[C@H](CO)[C@@H](O)[C@@H]1O [Fludarabine] | 1.12
51 | Nc1nc(Cl)nc2c1ncn2[C@@H]1O[C@H](CO)[C@@H](O)[C@@H]1F [Clofarabine] | 0.151
52 | NS(=O)(=O)Oc1ccc2c3c(c(=O)oc2c1)CCCCC3 [Irosustat] | 1.04
53 | O=C(O)c1ccc(S(=O)(=O)NC2CCCCC2)cc1 | 0.986 and 1.12
54 | CC(C)c1cc(C(=O)N2Cc3ccc(CN4CCN(C)CC4)cc3C2)c(O)cc1O [Onalespib] | 0.29
55 | C[C@@H](Oc1cc(-n2cnc3ccc(CN4CCN(C)CC4)cc32)sc1C(N)=O)c1ccccc1C(F)(F)F | 0.156
56 | COc1ccc(CC(C)(C)NC[C@H](O)c2cc(O)cc3c2OCC(=O)N3)cc1 [Olodaterol] | 0.923
57 | Cc1ccc(/C=C2\CNC/C(=C\c3ccc(C)cc3)C2=O)cc1 | 1.06
58 | c1ccc(CNc2ccccc2)cc1 [N-Phenylbenzylamine] | 1.16
59 | Cc1cc(O)c(-c2ccc(C(C)CN)cc2)c2c1[nH]c(=O)c1sccc12 (stereo unspecified) | 0.116
60 | COC(=O)c1ccc(O)c(OC)c1 [Methyl Vanillate] | 1.18
61 | CCC(=O)N1CCN(c2ccc(-n3c(=O)ccc4cnc5ccc(-c6cnc7ccccc7c6)cc5c43)cc2C(F)(F)F)CC1 [Torin 1] | 0.306
62 | Cn1c(=O)n(-c2ccc(C(C)(C)C#N)cc2)c2c3cc(-c4cnc5ccccc5c4)ccc3ncc21 [Dactolisib] | 0.258
63 | COc1ccc(-c2ccc3ncc4c(c3c2)n(-c2ccc(N3CCNCC3)c(C(F)(F)F)c2)c(=O)n4C)cn1 | 0.172

Row | Compound | cell viability
64 | NC(=O)c1ccc2nc(-c3ccc(Oc4ccc(Cl)cc4)cc3)[nH]c2c1 | 0.996
65 | Nc1ccc(Cl)cc1C(=O)O [2-Amino-5-chlorobenzoic acid] | 1.16
66 | Cc1nc(Nc2ncc(C(=O)Nc3c(C)cccc3Cl)s2)cc(N2CCN(CCO)CC2)n1 [Dasatinib] | 0.872
67 | Cc1cc(Nc2cc(N3CCN(C)CC3)nc(/C=C/c3ccccc3)n2)n[nH]1 | 0.803
68 | Cc1nc(Nc2ncc(C(=O)Nc3c(C)cccc3Cl)s2)cc(N2CCN(CCO)CC2)n1 [Dasatinib monohydrate] | 0.77
69 | Cc1cc(Nc2cc(N3CCN(C)CC3)nc(Sc3ccc(NC(=O)C4CC4)cc3)n2)n[nH]1 [Tozasertib] | 0.158
70 | O=C(O)c1ccc(CN2C[C@@H]3C[C@H]2CN3Cc2ccc(Oc3ccc(-c4ncco4)cc3)cc2)cc1 [Acebilustat] | 1.05
71 | CN1C(=O)C(C)(C)Oc2c(-c3cn(C)c(=O)c4[nH]ccc34)cc(S(C)(=O)=O)cc21 | 0.935
72 | C(=N\NC1=NCCN1)/c1c2ccccc2c(/C=N/NC2=NCCN2)c2ccccc12 [Bisantrene] | 1.01
73 | CC(C)=CCc1cc(-c2coc3cc(O)ccc3c2=O)ccc1O [Neobavaisoflavone] | 1.17
74 | CC(=O)NCCC(=O)O | 0.856
75 | COc1cc(/C=C2/SC(=S)NC2=O)ccc1OCC(=O)O | 1.1
76 | CC[C@@H]1C(=O)N(C)c2cnc(Nc3ccc(C(=O)N[C@H]4CC[C@H](N5CCN(CC6CC6)CC5)CC4)cc3OC)nc2N1C(C)C [Volasertib] | 0.192
77 | CCOc1cc(N2CCC(O)CC2)ccc1Nc1ncc2c(n1)N(C1CCCC1)CCC(=O)N2C | 1.15
78 | CC[C@@H]1C(=O)N(C)c2cnc(Nc3ccc(C(=O)NC4CCN(C)CC4)cc3OC)nc2N1C1CCCC1 | 0.167
79 | CCOc1cc(C(=O)N2CCC(N3CCN(C)CC3)CC2)ccc1Nc1ncc2c(n1)N(C1CCCC1)c1ccccc1C(=O)N2C | 1.23
80 | COc1cc(C(=O)NC2CCN(C)CC2)ccc1Nc1ncc2c(n1)N(C1CCCC1)CC(F)(F)C(=O)N2C | 0.171
81 | COc1cc(C(=O)N2CCC(N3CCN(C)CC3)CC2)ccc1Nc1ncc2c(n1)N(C)c1ccccc1C(=O)N2C | 1.11
